The results in this text go back to PubChem BioAssay (NCATS).

Assay [1] can be described thus: HPAF-II 24hr Apoptosis Induction qHTS against the NCATS CANVASS Library (AID 1347356). Further: 0% is about no effect. A digest of the protocol: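 500 HPAF-II cells/well; compounds in 11-pnt qHTS; 24 h, 37 C/5% CO2; Caspase-Glo 3/7 added, 15 min RT dark; luminescence read. Doxorubicin control.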
Assay [2] is described as follows: HEK293 18hr Apoptosis Induction qHTS against the NCATS CANVASS Library (AID 1347357). Further: 0% is about no effect. Put shortly: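 Caspase-Glo 3/7 luminescence (15 min, room temperature) measured apoptosis after an 18-hour, 37 degrees C exposure of HEK293 cells (500 cells/well) to compounds in 11 points.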
Assay [3] in a line: HPAF-II 12hr Apoptosis Induction qHTS against the NCATS CANVASS Library (AID 1347358). Further: 0% is about no effect. Put shortly:
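Caspase-Glo 3/7 luminescence (DEVD substrate) reports caspase activity in HPAF-II cells after 12 h compound treatment at 37 degrees C. Compounds were tested in an 11-point series. Doxorubicin served as control.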

Assay [4] can be described thus: HPAF-II 18hr Apoptosis Induction qHTS against the NCATS CANVASS Library (AID 1347360). Further: 0% is about no effect. Put shortly: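 Caspase-3/7 activation was measured with luminescent Caspase-Glo 3/7 reagent (15 min, RT) in HPAF-II cancer cells (500 cells/well). Before detection, cells had been treated for 18 h at 37 C with compounds (11 points).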
Assay [5] can be described thus: HEK293 12hr Apoptosis Induction qHTS against the NCATS CANVASS Library (AID 1347361). Further: 0% is about no effect. Put shortly:
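HEK293 cells (500/well, DMEM + 10% FBS) were exposed to natural products across an 11-point series for 12 hours at 37 degrees C. Caspase-3/7 activity was then measured with DEVD luciferase luminescence after 15 min at room temperature.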

Assay [6] has as its system NAD(P)H diaphorase (Clostridium kluyveri). Kind of assay: Diaphorse counterscreen qHTS: Assay Interference Panel against the NCATS CANVASS Library (AID 1347362). Further: 0% is about no effect. A digest of the protocol: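 Clostridium kluyveri diaphorase in PBS with 0.01% Tween-20 was preincubated 15 min at room temperature in the dark with compounds (11-point series). Resorufin fluorescence (ex 525/20, em 598/25) was read 5 min after adding resazurin/NADH.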

For assay [7], the target named is Luciferin 4-monooxygenase (Photinus pyralis) (UniProt P08659). Kind of assay: Firefly luciferase counterscreen qHTS: Assay Interference Panel against the NCATS CANVASS Library (AID 1347363). Further: series mostly up to about 57 µM; 0% is about no effect. Put shortly:
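Purified P. pyralis luciferase was added to compounds (11-point series) preincubated 15 min at room temperature with substrate containing 0.013 mM D-luciferin and 0.013 mM ATP; luminescence was read after 5 min.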

The nature of assay [8]: qHTS for ATAD5 Antagonist screened against the NCATS CANVASS Library (AID 1347370). Further: nearly all actives have a fitted effect of over 65% in size. Further: potency means the concentration at half of the fitted maximal effect.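 On activity change, negative = inhibition: HEK293T cells carrying an ATAD5 luciferase reporter co-treated with 10 µM 5-fluorouridine; series mostly up to about 46 µM; on the % scale 0 is the no-effect control and ±100 the full control effect.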 A digest of the protocol: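 HEK293T-ATAD5 luc reporter, 2000 cells/well; 5hr attach; cpd + 10 uM 5-FUrd; 16hr 37C, 5% CO2. Readouts: CellTiter-Fluor fluorescence (1hr), then Amplite luciferase luminescence (30min RT).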
Assay [9] deals with Nuclear receptor subfamily 1 group I member 3 (Homo sapiens) (UniProt Q14994). Kind of assay: qHTS for Constitutive Androstane Receptor (CAR) Antagonist screened against the NCATS CANVASS Library (AID 1347372). Further: potency means the concentration at half of the fitted maximal effect.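 On activity change, negative = inhibition: cells stimulated with 50 nM CITCO agonist so inhibition reflects antagonism; series mostly up to about 46 µM; on the % scale 0 is the no-effect control and ±100 the full control effect.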 A digest of the protocol: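 Cells were seeded and left 4hr to attach, then received compound at 11 concentrations and 50 nM CITCO. Following 24hr incubation, fluorescence viability and luciferase luminescence were read sequentially.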
Nuclear receptor subfamily 1 group I member 3 (Homo sapiens), sequence (Q14994 whole entry, looked up): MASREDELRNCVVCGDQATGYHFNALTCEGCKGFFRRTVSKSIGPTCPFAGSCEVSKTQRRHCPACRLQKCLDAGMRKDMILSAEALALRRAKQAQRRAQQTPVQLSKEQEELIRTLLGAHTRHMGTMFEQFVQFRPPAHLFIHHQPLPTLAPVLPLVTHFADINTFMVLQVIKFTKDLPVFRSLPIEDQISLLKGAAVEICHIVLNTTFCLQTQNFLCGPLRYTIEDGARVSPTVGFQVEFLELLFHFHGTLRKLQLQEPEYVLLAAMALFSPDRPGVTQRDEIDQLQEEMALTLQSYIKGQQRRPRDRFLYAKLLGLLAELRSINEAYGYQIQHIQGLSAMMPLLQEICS

The target is the same in assay [10]. Nature of the assay: qHTS for Constitutive Androstane Receptor (CAR) Agonist screened against the NCATS CANVASS Library (AID 1347373).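 Further: every well also contained 1.5 µM PK11195 alongside the test compound.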 Further: potency means the concentration at half of the fitted maximal effect. On activation: 0% is about no effect. Put shortly: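 Luciferase read-out (ONE-Glo, 30 min RT) of CYP2B6-2.2kb promoter activity in double-stable HepG2-hCAR cells after 24hr compound exposure with 1.5uM PK11195 present; viability measured first by CellTiter-Fluor.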

The nature of assay [11]: qHTS for Hypoxia signaling pathway (HIF-1) agonists against the NCATS CANVASS Library (AID 1347375). Further: 0% is about no effect. A digest of the protocol:
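Read-out: beta-lactamase FRET (CCF4-AM, ex 405, em 460 and 530 nm) after 2 h at room temperature. ME-180 cells stably carrying HRE-bla were treated 17 h at 37C with compounds in an 11-point concentration series.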

Assay [12] is described as follows: 10-beta competent E. coli microbial cell viability qHTS against the NCATS CANVASS Library (AID 1347376). Further: series mostly up to about 46 µM; 0% is about no effect. Put shortly:
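Luminescence from BacTiter-Glo ATP detection served as the viability read-out; bacteria (0.2 OD) had been incubated overnight at 37C with pin-transferred compounds at 11 concentrations.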

Assay [13] is described as follows: Cytotoxicity qHTS for assessment of Hepg2 cells membrane integrity screened against the NCATS CANVASS Library (AID 1347387). A digest of the protocol:
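LDH release read by fluorescence (560 nm ex/590 nm em) after CytoTox-ONE addition and 10 min RT; signal tracks lysed cells. HepG2, 2000 cells/well, plated overnight; compound 5 hr, 37C, 5% CO2, final 0.59 nM - 46 uM, 11 points.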

Assay [14] is described as follows: qHTS for Activators of p53 Stress Response Pathway screened against the NCATS CANVASS Library (AID 1347388). Further: 0% is about no effect. Put shortly: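 p53RE-bla HCT-116 cells (4000/well) were plated 5 h at 37C, exposed to compounds for 16 h at 37C over an 11-point concentration series, then loaded with CCF4 for 2 h at room temperature; 460/530 nm emission ratio read.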
Assay [15] is described as follows: qHTS for activators of dead-cell proteases activity screened against the NCATS CANVASS Library (AID 1347392).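 Further: luminescence from protease leaking out of membrane-damaged cells cleaving impermeant substrate; 0% is about no effect; rising signal means more cytotoxicity.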 Put shortly:
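Cytotoxicity in HepG2 cells was assessed by released protease cleaving AAF-aminoluciferin, with luminescence as signal. Exposure lasted 5 h at 37C across an 11-point series.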

Assay [16] is described as follows: HPAF-II Cancer Cell Toxicity qHTS against the NCATS CANVASS Library (AID 1347346). Further: nearly all actives have a fitted effect of over 55% in size. Further: potency means the concentration at half of the fitted maximal effect. On activity change, negative = cytotoxicity: series mostly up to about 38 µM; on the % scale 0 is the no-effect control and ±100 the full control effect. A digest of the protocol:
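1000 HPAF-II cells/well; 4 h pre-incubation; 11-pnt compound titration; 72 h, 37 degrees C/5% CO2; CellTiter-Glo, 15 min RT; luminescence read.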

Assay [17] is described as follows: MCF7 Cancer Cell Toxicity qHTS against the NCATS CANVASS Library (AID 1347369). On activity change, negative = cytotoxicity: series mostly up to about 46 µM; on the % scale 0 is the no-effect control and ±100 the full control effect. Put shortly: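 Cytotoxicity was measured as CellTiterGlo luminescence (ATP) after 72 h at 37 °C. The cells were MCF7 at 500 per well, with an 11-point compound concentration series.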
The nature of assay [18]: Viability qHTS for inhibitors of the SERCaMP assay screened against the NCATS CANVASS Library (AID 1347400). Further: nearly all actives have a fitted effect of over 70% in size. Further: potency means the concentration at half of the fitted maximal effect. A digest of the protocol: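 CellTiter-Glo luminescence readout after 48 h compound exposure (11-pnt qHTS series) of SH-SY5Y-GLuc SERCaMP MJH297 cells seeded at 1000 cells/well; bortezomib positive control.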
Assay [19] can be described thus: J3T Cancer Cell Toxicity qHTS against the NCATS CANVASS Library (AID 1347371). Further: potency means the concentration at half of the fitted maximal effect. Put shortly:
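Dog glioma J3T, 500 cells/well; cpd 11-pt qHTS; 72 hr, 37C/5% CO2; CellTiterGlo ATP luminescence readout.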

Structures are written as SMILES. A number with no mark means an inactive call. Records with an inconclusive call do not appear. Activity calls are given as the source filed them. The call rests on the fitted dose curve; in most records, active means well fitted curve in the direction sought with a large enough effect; inconclusive means small, poorly fitted or top-dose-only effect, or another doubt; inactive means no such curve, though single readings can be large; an effect the other way counts as inactive or inconclusive.

Luciferin 4-monooxygenase (Photinus pyralis), sequence (P08659 whole entry, looked up): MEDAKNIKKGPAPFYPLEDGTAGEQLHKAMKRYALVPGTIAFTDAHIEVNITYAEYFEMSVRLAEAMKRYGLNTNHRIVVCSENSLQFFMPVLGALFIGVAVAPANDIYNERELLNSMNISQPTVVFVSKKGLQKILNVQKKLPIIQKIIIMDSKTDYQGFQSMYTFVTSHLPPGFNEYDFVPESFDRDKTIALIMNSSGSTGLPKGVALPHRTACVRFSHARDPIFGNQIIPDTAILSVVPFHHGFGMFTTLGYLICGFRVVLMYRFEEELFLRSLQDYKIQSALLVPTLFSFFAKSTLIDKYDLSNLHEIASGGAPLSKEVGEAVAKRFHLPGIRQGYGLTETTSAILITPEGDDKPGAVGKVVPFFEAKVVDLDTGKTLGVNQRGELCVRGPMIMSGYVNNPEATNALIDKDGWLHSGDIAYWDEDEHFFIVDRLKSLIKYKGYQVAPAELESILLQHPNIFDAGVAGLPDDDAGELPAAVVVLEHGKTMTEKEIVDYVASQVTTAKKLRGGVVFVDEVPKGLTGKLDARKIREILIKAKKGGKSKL

Regarding `Cc1cc(C)c(O)c(C(=O)CC2CC(=O)NC(=O)C2)c1`, the outcome in assay [1], in [5], in assay [11], in assay [12] and in assay [13] was inactive. Further, the Potency entry in [2], in [3], in assay [4], in assay [6], in [7] and in assay [10] was “inactive” throughout. The Potency entry in assay [14] and in assay [15] was “inactive” each time. The Potency is 4.67 µM (active) in assay [8] and 14.8 µM (active) in assay [9].
With `C/C1=C/[C@@H](C)[C@H](O)[C@@H](O)/C=C/CC/C=C/C(=O)O[C@@H]1[C@H](C)C(=O)/C=C/CC1CC(=O)NC(=O)C1`, the Potency result in assay [16], in [2], in assay [3], in assay [4], in [6] and in assay [7] was “inactive” in each case. The Potency result in [17], in assay [10], in assay [14] and in assay [15] was “inactive” each time. Moreover, the result in assay [1], in assay [5], in [11], in [12] and in assay [13] was inactive. For the same molecule, the results for the Potency in [9] and in assay [18] were 2.09 µM (active) and 3.03 µM (active), respectively.
As for `Cc1cc(O)cc2c1C(=O)c1c(O)cc(O)cc1C2=O`, the Potency entry in assay [16], in assay [2], in assay [3], in assay [4], in assay [6] and in assay [7] was “inactive” in each case. Further, the Potency entry in assay [17], in assay [8], in assay [19], in [9], in assay [10] and in assay [14] was “inactive” each time. The Potency entry in assay [15] and in [18] was “inactive” each time. The outcome in [1], in [5], in assay [11], in [12] and in assay [13] was inactive.
For the molecule `COc1ccc([C@@H]2CC(=O)c3c(cc(O)c(C/C=C(\C)CCC=C(C)C)c3O)O2)cc1`, the activity change, negative = cytotoxicity in assay [16] is -11.2% [at 7.64 µM]; in assay [17], -4.45% [at 9.17 µM]; in assay [18], -0.051% [at 18.4 µM]. Besides, the caspase activation in assay [1] is 3.45% [at 9.19 µM]; in [2] it was 0.682% [at 9.19 µM]; in [3] it was 1.72% [at 9.19 µM]; in [4], -1.9% [at 9.19 µM]; in assay [5], 1.23% [at 9.19 µM]. Besides, the activity change, negative = inhibition was -4.24% [at 11.5 µM] in assay [6], -12.4% [at 11.5 µM] in assay [7], -0.0168% [at 9.19 µM] in [8] and 30.2% [at 9.19 µM] in assay [9]. Further, in assay [19], the outcome was “inactive [at 9.19 µM]”. In addition, the Potency in assay [10] is 3.05 µM (active). Besides, the activation is 1.16% [at 7.64 µM] in assay [11] and 21.1% [at 9.19 µM] in [14]. Besides, in [12], the activity change, negative = cytotoxic was -2.49% [at 9.19 µM]. Further, the cytotoxicity (LDH release) in assay [13] was -0.251 [at 9.19 µM]. In addition, in assay [15], the activation (cytotoxicity) is -1.61% [at 9.19 µM].
For `CCC(=O)CCCCC[C@@H]1NC(=O)[C@H]2CCCCN2C(=O)[C@H](C(C)C)NC(=O)[C@H](Cc2cn(OC)c3ccccc23)NC1=O`, the Potency in assay [16] was 2.98 µM (active); in assay [19] it was 11.8 µM (active); in [9], 11.7 µM (active); in assay [18] it was 15.2 µM (active). In addition, the molecule was classed as inactive in assay [1], in assay [5], in [11], in assay [12] and in [13]. The Potency entry in [2], in assay [3], in [4], in assay [6], in [7] and in assay [8] was “inactive” throughout. Besides, the Potency entry in [10] and in assay [15] was “inactive” each time.
